Data: PubChem BioAssay (NCI)
Compounds without any hit were thinned out: in the full panel of roughly 83,000, 20% have a hit.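 Plates (96-well) were seeded with cells, treated with compound at one concentration, and incubated for 48 hours before percent growth was determined.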 Activity calls are given as the source filed them. The calls were made as follows: active = growth percent below 10; inactive = the rest.

What was measured:
Test in all cases: NCI-60 one-dose screen, 48 h (100 = growth as untreated, 0 = no growth, -100 = all killed)
Details in all cases: 10 µM unless noted
SR leukemia = tested on: SR leukemia
RPMI-8226 leukemia = tested on: RPMI-8226 leukemia
OVCAR-8 ovarian = tested on: OVCAR-8 ovarian
OVCAR-5 ovarian = tested on: OVCAR-5 ovarian
OVCAR-4 ovarian = tested on: OVCAR-4 ovarian
SK-OV-3 ovarian = tested on: SK-OV-3 ovarian
IGROV1 ovarian = tested on: IGROV1 ovarian
OVCAR-3 ovarian = tested on: OVCAR-3 ovarian
HS 578T breast = tested on: HS 578T breast
NCI/ADR-RES ovarian = tested on: NCI/ADR-RES ovarian
T-47D breast = tested on: T-47D breast
BT-549 breast = tested on: BT-549 breast
MDA-MB-435 melanoma = tested on: MDA-MB-435 melanoma
SW-620 colon = tested on: SW-620 colon
MCF7 breast = tested on: MCF7 breast
HCT-116 colon = tested on: HCT-116 colon
HCC-2998 colon = tested on: HCC-2998 colon
KM12 colon = tested on: KM12 colon

Measured: growth

COc1ccc(Oc2nc(Nc3ccc(N4CCOCC4)cc3)ncc2NC(=O)Nc2cccc(OC)c2)cc1
inactive: SR leukemia 74.2% | RPMI-8226 leukemia 56.8% | OVCAR-8 ovarian 50.3% | OVCAR-5 ovarian 103% | OVCAR-4 ovarian 75.8% | SK-OV-3 ovarian 87% | IGROV1 ovarian 76.2% | OVCAR-3 ovarian 68.4% | HS 578T breast 60.5% | NCI/ADR-RES ovarian 85.2% | T-47D breast 75.2% | BT-549 breast 34.3% | MDA-MB-435 melanoma 60.2% | SW-620 colon 67.5% | MCF7 breast 88.6% | HCT-116 colon 19% | HCC-2998 colon 40.3% | KM12 colon 59.2%

C[C@@H]1N=C(c2ccc3ccccc3c2)Nc2nc3ccccn3c2C1=O
active: MDA-MB-435 melanoma -24.7%
inactive: SR leukemia 30.5% | RPMI-8226 leukemia 43.8% | OVCAR-8 ovarian 54.4% | OVCAR-5 ovarian 90.6% | OVCAR-4 ovarian 74.5% | SK-OV-3 ovarian 40.5% | IGROV1 ovarian 32.1% | OVCAR-3 ovarian 16.9% | HS 578T breast 29.3% | NCI/ADR-RES ovarian 44.5% | T-47D breast 41.7% | BT-549 breast 35.1% | SW-620 colon 26.3% | MCF7 breast 25.2% | HCT-116 colon 18.3% | HCC-2998 colon 77% | KM12 colon 30.3%

c1ccc2c(N=NSc3ncnc4nc[nH]c34)c3ccccc3nc2c1
inactive: HS 578T breast 53.6% | BT-549 breast 27.9%
active: SR leukemia -28.1% | RPMI-8226 leukemia -1.28% | OVCAR-8 ovarian -25.7% | OVCAR-5 ovarian -9.11% | OVCAR-4 ovarian -8.92% | SK-OV-3 ovarian -14.2% | IGROV1 ovarian 6.28% | OVCAR-3 ovarian 5.13% | NCI/ADR-RES ovarian -33.4% | T-47D breast -23.7% | MDA-MB-435 melanoma 5.09% | SW-620 colon -27.6% | MCF7 breast -27.7% | HCT-116 colon -33.7% | KM12 colon 9.38%

CCc1onc(-c2ccc(OC)cc2)c1-c1ccccc1OCCN(CC)CC
inactive: SR leukemia 66.5% | RPMI-8226 leukemia 91.3% | OVCAR-8 ovarian 96.3% | OVCAR-5 ovarian 91.5% | OVCAR-4 ovarian 90.8% | SK-OV-3 ovarian 101% | IGROV1 ovarian 83.3% | OVCAR-3 ovarian 96.8% | HS 578T breast 89.6% | NCI/ADR-RES ovarian 75.2% | T-47D breast 91.7% | BT-549 breast 81.1% | MDA-MB-435 melanoma 90.5% | SW-620 colon 94.7% | MCF7 breast 95.6% | HCT-116 colon 70.9% | HCC-2998 colon 80.8% | KM12 colon 93.1%

CN1C2CCC1/C(=C\c1ccc(F)cc1)C(=O)/C2=C/c1ccc(F)cc1
inactive: SR leukemia 21.6% | RPMI-8226 leukemia 11% | OVCAR-5 ovarian 72.3% | OVCAR-4 ovarian 39.1% | SK-OV-3 ovarian 79.8% | IGROV1 ovarian 61.9% | OVCAR-3 ovarian 21% | HS 578T breast 75% | NCI/ADR-RES ovarian 20.2% | T-47D breast 41.2% | BT-549 breast 39.6% | MDA-MB-435 melanoma 31.3% | SW-620 colon 38.2% | MCF7 breast 24.5% | HCC-2998 colon 82.6% | KM12 colon 31.3%
active: OVCAR-8 ovarian -19.8% | HCT-116 colon 9.46%

O=c1nc(-c2ccccc2)c2cc(-c3ccc(N4CCOCC4)cc3)ccc2[nH]1
inactive: SR leukemia 71.2% | RPMI-8226 leukemia 51.3% | OVCAR-8 ovarian 82% | OVCAR-5 ovarian 99.5% | OVCAR-4 ovarian 91% | SK-OV-3 ovarian 77.1% | IGROV1 ovarian 81.6% | OVCAR-3 ovarian 97.1% | HS 578T breast 84% | NCI/ADR-RES ovarian 95.3% | T-47D breast 52.4% | BT-549 breast 88% | MDA-MB-435 melanoma 76.6% | SW-620 colon 86.8% | MCF7 breast 71.2% | HCT-116 colon 74.3% | KM12 colon 85.7%

O=C(/C=C/c1ccc(F)cc1)N1CCN(C(=O)/C=C/c2ccc(C(F)(F)F)cc2)CC1
inactive: SR leukemia 114% | RPMI-8226 leukemia 124% | OVCAR-8 ovarian 105% | OVCAR-5 ovarian 109% | OVCAR-4 ovarian 116% | SK-OV-3 ovarian 118% | IGROV1 ovarian 122% | OVCAR-3 ovarian 113% | HS 578T breast 123% | NCI/ADR-RES ovarian 113% | T-47D breast 113% | BT-549 breast 115% | MDA-MB-435 melanoma 104% | SW-620 colon 106% | MCF7 breast 98.2% | HCT-116 colon 98% | HCC-2998 colon 102% | KM12 colon 108%

CNC1=C([N+](=O)[O-])C(c2ccccc2O)C(C#N)=C(c2cccs2)O1 (centres undefined)
inactive: SR leukemia 48.6% | RPMI-8226 leukemia 100% | OVCAR-8 ovarian 94.2% | OVCAR-5 ovarian 104% | OVCAR-4 ovarian 82.4% | SK-OV-3 ovarian 94.5% | IGROV1 ovarian 90.3% | OVCAR-3 ovarian 92% | HS 578T breast 92.3% | NCI/ADR-RES ovarian 102% | T-47D breast 81.7% | BT-549 breast 100% | MDA-MB-435 melanoma 97.8% | SW-620 colon 99.9% | MCF7 breast 92.3% | HCT-116 colon 98.7% | HCC-2998 colon 114% | KM12 colon 99.8%

O=C1/C(=C/c2cc(F)cc(F)c2)Cc2cc(F)cc(F)c21
inactive: SR leukemia 62.8% | RPMI-8226 leukemia 94.1% | OVCAR-8 ovarian 111% | OVCAR-5 ovarian 96.6% | OVCAR-4 ovarian 110% | SK-OV-3 ovarian 111% | IGROV1 ovarian 93.2% | OVCAR-3 ovarian 94.9% | HS 578T breast 90.5% | NCI/ADR-RES ovarian 98.2% | T-47D breast 107% | BT-549 breast 96.5% | MDA-MB-435 melanoma 94.8% | SW-620 colon 99.2% | MCF7 breast 56.7% | HCT-116 colon 79.8% | HCC-2998 colon 105% | KM12 colon 92.6%

CNCCCn1c2c(c3ccc(Cl)cc3c1=O)C(=O)c1cc(OC)cnc1-2
inactive: OVCAR-8 ovarian 40.8% | OVCAR-5 ovarian 91.9% | OVCAR-4 ovarian 58.8% | SK-OV-3 ovarian 23.7% | IGROV1 ovarian 50.3% | OVCAR-3 ovarian 49.3% | HS 578T breast 71.7% | NCI/ADR-RES ovarian 46.5% | T-47D breast 40% | BT-549 breast 45.9% | MDA-MB-435 melanoma 55.8% | HCC-2998 colon 71.3% | KM12 colon 40.7%
active: SR leukemia -33.5% | RPMI-8226 leukemia -56.3% | SW-620 colon -63.6% | MCF7 breast -45.4% | HCT-116 colon -81.4%

COc1ccc(-c2cc(-c3ccc(OC)cc3)c3sc(=O)[nH]c3n2)cc1
inactive: SR leukemia 98.1% | RPMI-8226 leukemia 85.3% | OVCAR-8 ovarian 82.4% | OVCAR-5 ovarian 101% | OVCAR-4 ovarian 95.6% | SK-OV-3 ovarian 92.8% | IGROV1 ovarian 84.4% | OVCAR-3 ovarian 101% | HS 578T breast 67.7% | NCI/ADR-RES ovarian 92.2% | T-47D breast 78.6% | BT-549 breast 92.9% | MDA-MB-435 melanoma 107% | SW-620 colon 95.9% | MCF7 breast 87.4% | HCT-116 colon 96.8% | HCC-2998 colon 98.7% | KM12 colon 93.9%

COc1cccc(/C(C)=N/NC(=O)CSc2nc3ccccc3c(=O)n2CCc2ccc(S(N)(=O)=O)cc2)c1
inactive: OVCAR-5 ovarian 73.2% | SK-OV-3 ovarian 43.7% | IGROV1 ovarian 77.1% | OVCAR-3 ovarian 20% | HS 578T breast 29.8% | NCI/ADR-RES ovarian 74.7% | T-47D breast 40% | BT-549 breast 62.9% | MDA-MB-435 melanoma 38.4% | SW-620 colon 30.7% | MCF7 breast 20.5% | HCC-2998 colon 69.1% | KM12 colon 14%
active: SR leukemia -1.96% | RPMI-8226 leukemia 4.78% | OVCAR-8 ovarian 7.61% | OVCAR-4 ovarian -7.35% | HCT-116 colon -50.5%

COc1ccc2nc(C)cc(Sc3nc4ccccc4s3)c2c1
active: SR leukemia -48% | RPMI-8226 leukemia -39.5% | BT-549 breast -11.8%
inactive: OVCAR-8 ovarian 36.5% | OVCAR-5 ovarian 61.2% | OVCAR-4 ovarian 25.8% | SK-OV-3 ovarian 80.5% | IGROV1 ovarian 22.2% | OVCAR-3 ovarian 22.2% | HS 578T breast 62.1% | NCI/ADR-RES ovarian 29.1% | T-47D breast 32.5% | MDA-MB-435 melanoma 17.2% | SW-620 colon 31.3% | MCF7 breast 15.9% | HCT-116 colon 24.5% | HCC-2998 colon 73.8% | KM12 colon 50.5%

COc1cc(C2CC(c3cccc(Nc4ccnc5cc(Cl)ccc45)c3)=NN2C=O)cc(OC)c1OC (centres undefined)
active: SR leukemia 4.97% | OVCAR-4 ovarian -16.7% | SK-OV-3 ovarian 0.586% | OVCAR-3 ovarian -81.2% | HS 578T breast -20.1% | NCI/ADR-RES ovarian 5.17% | T-47D breast -4.07% | BT-549 breast -36% | MDA-MB-435 melanoma -68.1% | MCF7 breast 2.77% | HCT-116 colon 7.38% | KM12 colon 9.52%
inactive: RPMI-8226 leukemia 21% | OVCAR-8 ovarian 23.2% | OVCAR-5 ovarian 41.6% | IGROV1 ovarian 40.6% | SW-620 colon 13.1% | HCC-2998 colon 37.4%

COc1ccc(CNc2c3ccccc3nc3ccccc23)cc1F
inactive: OVCAR-8 ovarian 29.4% | OVCAR-5 ovarian 36.9% | OVCAR-4 ovarian 26.1% | SK-OV-3 ovarian 48.1% | IGROV1 ovarian 15.8% | OVCAR-3 ovarian 52.2% | HS 578T breast 45.5% | NCI/ADR-RES ovarian 20.8% | T-47D breast 35% | BT-549 breast 49.5% | SW-620 colon 16.6% | HCT-116 colon 12.3% | KM12 colon 32.8%
active: SR leukemia 4.85% | RPMI-8226 leukemia -5.78% | MDA-MB-435 melanoma 7.6% | MCF7 breast 2.34% | HCC-2998 colon 5.83%

COc1cc(C2CC(c3ccc(Cl)cc3)=NN2C(C)=O)ccc1Oc1ccnc2cc(Cl)ccc12 (centres undefined)
active: OVCAR-4 ovarian -23.8%
inactive: SR leukemia 76.4% | RPMI-8226 leukemia 87.3% | OVCAR-8 ovarian 26.8% | OVCAR-5 ovarian 81.2% | SK-OV-3 ovarian 18.4% | IGROV1 ovarian 58.1% | OVCAR-3 ovarian 24% | HS 578T breast 38.8% | NCI/ADR-RES ovarian 53.2% | T-47D breast 53.9% | BT-549 breast 92% | MDA-MB-435 melanoma 62% | SW-620 colon 66.3% | MCF7 breast 42.5% | HCT-116 colon 24.5% | HCC-2998 colon 59.4% | KM12 colon 73.5%

C=C(C)[C@@H]1CC[C@]2(C(=O)NC(COC(=O)C(Cl)Cl)(COC(=O)C(Cl)Cl)COC(=O)C(Cl)Cl)CC[C@]3(C)[C@H](CC[C@@H]4[C@@]5(C)CC[C@H](OC(C)=O)C(C)(C)[C@@H]5CC[C@]43C)[C@@H]12
inactive: SR leukemia 20.4% | OVCAR-8 ovarian 73.6% | OVCAR-5 ovarian 80.7% | OVCAR-4 ovarian 54.5% | SK-OV-3 ovarian 82.1% | IGROV1 ovarian 84.3% | OVCAR-3 ovarian 57.5% | HS 578T breast 71.5% | NCI/ADR-RES ovarian 71% | T-47D breast 31.9% | BT-549 breast 80.4% | MDA-MB-435 melanoma 73.6% | SW-620 colon 62.1% | MCF7 breast 21.4% | HCC-2998 colon 66.1% | KM12 colon 36.8%
active: RPMI-8226 leukemia 2.68% | HCT-116 colon -16.7%
